The record followed here is PubChem BioAssay (EPA / NIEHS).

The term AC50 denotes the concentration giving half of the maximal activity seen.

“And” between values parts separate entries of the source, which are not always exact repeats. Equal values may be shown once. Records with an inconclusive call do not appear. The source made the active and inactive calls. The calls were made as follows: active = hit-call score of the fitted dose curve at least 0.9, where 1 is the maximum; inconclusive = response in the unintended direction; inactive = score below 0.9. Peptide text beside a SMILES is read from it.

A short description of one assay: CCTE_Shafer_MEA_dev_AB: CCTE's Alamar Blue Assay for Cytotoxicity in the Neural Network Formation Assay, Shafer Lab (AID 2284083).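 Also: twelve days of exposure from plating with re-dosing on DIV 5 and 9.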 The procedure: CCTE_Shafer_MEA_dev assay is conducted using Axion Biosystems 48 well microelectrode array (MEA) plates and Maestro recording system. Each well of the MEA plate contains a grid of 16 microelectrodes embedded in the culture surface. Electrically active cells, such as neurons, can be cultured over the electrodes, and electrical activity in these cells can be recorded extracellularly. The spontaneous firing of neurons is captured from each electrode on a microsecond timescale providing both temporally and spatially precise data. […] The CCTE_Shafer_MEA_dev assay uses primary cultures of rat cortical neurons. Recordings are made on days post-plating 5, 7, 9 and 12. As these cultures mature over time, neural networks develop functional activity and form cohesive networks in which electrical activity can be highly coordinated. CCTE_Shafer_MEA_dev_AB is 1 of 19 assay components of the CCTE_Shafer_MEA_dev assay. It measures the resazurin reduction using fluorescence.Data from the assay component CCTE_Shafer_MEA_dev_AB was analyzed into 1 assay endpoint. This assay endpoint, CCTE_Shafer_MEA_dev_AB, was analyzed in the positive analysis fitting direction relative to DMSO as the negative control and baseline of activity. Using a type of viability reporter, loss-of-signal activity can be used to understand cell viability.
On the day prior to culture, each well was coated thoroughly with 150 uL of 0.05% polyethyleneimine (PEI, Sigma Cat P3143) in 50 mM HEPES (Sigma Cat H7523) at a pH of 8. The plate was incubated at 37C for one hour. PEI was rinsed out with 500 uL of sterile water three times. Plates were stored at 4C until the day of culture. This culture was plated at a seeding density of 1.5 x 10^5 cells/well on a 48-well MEA plate, prepared as described above. Cells were administered via a 25 uL media/laminin ([…]; Sigma Cat L2020-1MG) drop directly onto the microelectrode array, as adding the cells with the laminin results in better attachment than pre-coating with laminin. After 2 hours, an additional 475 uL of cortical media was added and the cells returned to the incubator. Exposure starts at day 0 of plating and is continued over twelve days of network development until the experiment is terminated. Cells are fed with fresh medium on DIV 5 and 9, following the recordings on those days. The entire volume of media in the well is exchanged and any vehicle or compound treatment is renewed. Complete details are found in OP-NHEERL/ISTD/SBB/TJS/2015-03-r0 (available on request, email shafer.tim@epa.gov). Measurement of the electrical activity is non-invasive, and recordings can be made from the same plate over multiple different days of the culture. In cortical neurons, this allows for the measurement of extracellular action potentials over the period during which networks form in the MEA plate.
(Alamar Blue is a resazurin reagent that responds to reducing activity.)
For the compound `COC(=O)[C@H](Cc1ccccc1)NC(=O)[C@@H](N)CC(=O)O` (H-Asp-Phe-OMe), the result was inactive.
On the same count and under the same terms, the entry for `Cc1c(C(=O)c2c[nH]n(C)c2=O)ccc(S(C)(=O)=O)c1C1=NOCC1` is “inactive”; for `Cc1noc(NS(=O)(=O)c2ccc(N)cc2)c1C` it is “inactive”; for `CCCCNS(=O)(=O)c1ccccc1` it is “inactive”.
`C[N+](C)(C)CCCNS(=O)(=O)C(F)(F)C(F)(F)C(F)(F)C(F)(F)C(F)(F)C(F)(F)C(F)(F)C(F)(F)F`: the AC50 was 15 µM (active) and 7.64 µM (active).

The nature of a further assay: CCTE_Shafer_MEA_acute_LDH: CCTE's Lactate Dehydrogenase Assay for Cytotoxicity in the Neural Acute Assay, Shafer Lab (AID 2284086).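 Also: active means LDH release rises above DMSO vehicle level.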 A digest of the protocol: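 Cytotoxicity readout: spectrophotometric LDH activity in supernatant of rat primary cortical neurons, post-plating day 13 or 15, sampled after 40 min compound exposure; signal gain relative to DMSO baseline.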
`CCCC(C)C(=O)OCC` (configuration not stated): the compound was called inactive.
Still for that read-out and setting: then `COC(=O)[C@H](Cc1ccccc1)NC(=O)[C@@H](N)CC(=O)O` (H-Asp-Phe-OMe), with “inactive”; and `Cc1c(C(=O)c2c[nH]n(C)c2=O)ccc(S(C)(=O)=O)c1C1=NOCC1`, with “inactive”.
Still for that read-out and setting: the entry for `Oc1ccccc1Cc1ccccc1O` is “inactive”.
On to `Nc1cccc(N)n1`, for which the call was inactive.
On the same count and under the same terms, then `CC(C)C(=O)OCCc1ccccc1`, with “inactive”.
`CC(CCC(=O)O)(c1ccc(O)cc1)c1ccc(O)cc1`: the compound was classed as inactive.
Still for that read-out and setting: then `CC/C=C\CCOC(=O)c1ccccc1O`, with “inactive”; and `CCCCCCCCCCCC(=O)N(C)CC(=O)O`, with “inactive”; and `c1ccc(Nc2cccc3ccccc23)cc1`, with “inactive”.
The same measure, in the same setting: the entry for `Nc1nc(N)nc(-c2ccccc2)n1` is “inactive”; for `CC1(C)CC(O)CC(C)(C)N1[O]` it is “inactive”.
